The nature of assay [1]: qHTS assay to identify small molecule agonists of the androgen receptor (AR) signaling pathway in the presence of an antagonist - cell viability counter screen (AID 1259379).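 Further: MDA-kb2 human breast cancer cells carrying an MMTV luciferase reporter; series mostly up to about 92 µM; nearly all actives have a fitted effect of over 25% in size.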 The gist of the method:
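Counter screen for cell viability run in parallel with the AR agonist-mode luciferase assay. MDA-kb2 cells were co-treated with nilutamide (3.0uM final) and compounds, then incubated 16 hr at 37C, and CellTiter-Fluor fluorescence was measured.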
(Quantitative high-throughput screening tests each substance at several concentrations.)

The nature of assay [2]: qHTS assay to identify small molecule agonists of the estrogen receptor beta (ER-beta) signaling pathway - cell viability counter screen (AID 1259380). Further: nearly all actives have a fitted effect of over 30% in size. A digest of the protocol: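 In this qHTS counter screen, HEK293T cells carrying an ER-beta/UAS beta-lactamase reporter, grown in 2% charcoal-stripped FBS, received compound for 16 hr; ATP-based CellTiter-Glo luminescence was then read after 30 min at room temperature.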

Assay [3] addresses Androgen receptor (Homo sapiens) (UniProt P10275). Description: qHTS assay to identify small molecule agonists of the androgen receptor (AR) signaling pathway in the presence of an antagonist (AID 1259381; calls by dose curve; further: nearly all actives have a fitted effect of over 15% in size). A digest of the protocol: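 AR antagonist background: nilutamide 3.0uM final. Cell line: MDA-kb2, MMTV-driven luciferase, responsive to both AR and GR. Exposure 16hr, 37C, no CO2; ONE-Glo luminescence.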

Assay [4] in a line: qHTS assay to identify small molecule antagonists of the estrogen receptor beta (ER-beta) signaling pathway - cell viability counter screen (AID 1259382). Further: series mostly up to about 92 µM; nearly all actives have a fitted effect of over 55% in size. A digest of the protocol: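 HEK293T ER-beta-UAS-bla, 2% charcoal-stripped FBS; compounds + 1nM E2 16 hr 37C; CellTiter-Glo luminescence, 30 min RT.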
The target of assay [5] is Estrogen receptor (Homo sapiens) (UniProt P03372). Nature of the assay: qHTS assay to identify small molecule agonists of the estrogen receptor alpha (ER-alpha) signaling pathway in the presence of an antagonist (AID 1259383; calls by dose curve; further: top concentration of the series differs between compounds; nearly all actives have a fitted effect of over 15% in size). The gist of the method: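 ER-alpha agonism measured under antagonist challenge: 10.0nM ICI-182,780 (final) plus compound, 15 concentrations, 22hr, VM7Luc4E2 ERE-luciferase cells. Read by luminescence.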

The nature of assay [6]: qHTS assay to identify small molecule agonists or antagonists of the thyroid stimulating hormone receptor (TSHR) signaling pathway - wild type cell line counter screen (AID 1259384; calls by dose curve). A digest of the protocol:
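Wild-type Hek293 cells, 800/well, 18 h at 37C, then compound with Ro20-1724 for 30 min RT. cAMP by HTRF (cAMP-d2/anti-cAMP cryptate), 1 h RT, fluorescence read. 15 concentrations, triplicates.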

The target of assay [7] is Thyrotropin receptor (Homo sapiens) (UniProt P16473). Description: qHTS assay to identify small molecule antagonists of the thyroid stimulating hormone receptor (TSHR) signaling pathway (AID 1259385; calls by dose curve; further: nearly all actives have a fitted effect of over 20% in size). The gist of the method:
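TSHR-HEK293 cells (800/well) plated 18 h, then compounds with Ro20-1724 and TSH at 1.5 ng/mL final, 30 min at room temperature. cAMP quantified by HTRF (cAMP-d2/anti-cAMP-cryptate, 1 h); 15 concentrations in triplicate.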

Assay [8] is described as follows: qHTS assay to identify small molecule agonists of the estrogen receptor alpha (ER-alpha) signaling pathway in the presence of an antagonist - cell viability counter screen (AID 1259386).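 Further: series mostly up to about 92 µM; cells exposed to compounds for 22 h at 37 °C before the viability read; nearly all actives have a fitted effect of over 30% in size.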 A digest of the protocol:
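Steps: 5-day stripped-FBS culture; seed and incubate 24hr; add ICI-182,780 (10.0nM final); pin 15-point compound titration; incubate 22hr at 37C; add CellTiter-Fluor at 21hr; read fluorescence.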

Assay [9] deals with Progesterone receptor (Homo sapiens) (UniProt P06401). Nature of the assay: qHTS assay to identify small molecule agonists of the progesterone receptor (PR) signaling pathway (AID 1346784; calls by dose curve; further: nearly all actives have a fitted effect of over 30% in size). A digest of the protocol: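 Cells (PR-UAS-bla HEK 293T, GripTite) were plated in assay medium containing 2% charcoal-stripped FBS and incubated 6 hr. Test compounds in DMSO were added for 16 hr at 37C. FRET substrate was then loaded for 2 hr at room temperature before fluorescence reading.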

Assay [10] has the same target. Description: qHTS assay to identify small molecule antagonists of the progesterone receptor (PR) signaling pathway (AID 1346795; active means well fitted inhibition curve with a large enough effect in the signal ratio in the repeat runs, not every such curve was filed as active; the % refers to the signal ratio; further: potency means the concentration at half of the fitted maximal effect). A digest of the protocol:
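Antagonist mode: compounds tested against 1 nM (final) promegestone stimulation in HEK293T cells expressing PR-UAS-bla reporter, 16 hr at 37C, 5% CO2; beta-lactamase activity detected via B/G FRET substrate after 2 hr at room temperature.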

Assay [11] can be described thus: qHTS assay to identify small molecule antagonists of the progesterone receptor (PR) signaling pathway - cell viability counter screen (AID 1346798). Further: nearly all actives have a fitted effect of over 50% in size. Further: potency means the concentration at half of the fitted maximal effect. The gist of the method:
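Counter screen for cytotoxicity: viability of PR-UAS-bla HEK293T cells was measured with CellTiter-Glo luminescence following 16 hr compound exposure in the presence of R5020.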

The nature of assay [12]: qHTS assay to identify small molecule agonists of the progesterone receptor (PR) signaling pathway - cell viability counter screen (AID 1346799; calls by dose curve; further: nearly all actives have a fitted effect of over 45% in size). A digest of the protocol: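 Cells (PR-UAS-bla HEK293T) are plated at 3,000/well in 2% charcoal-stripped FBS medium, rested 6 hr, dosed and incubated 16 hr at 37C. CellTiter-Glo is then added and luminescence measured after 30 min at room temperature.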

The nature of assay [13]: qHTS assay to identify small molecule antagonists of the TGF-beta/Smad signaling pathway - cell viability counter screen (AID 1346824). Further: nearly all actives have a fitted effect of over 50% in size. The gist of the method: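 SBE-bla HEK 293T cells, incubated overnight, then compound plus 0.25 ng/mL TGF-beta1 (stock added) for 5 hr at 37 C. Viability was read in the same wells by CellTiter-Glo luminescence after 30 min at room temperature.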

Assay [14] is described as follows: qHTS assay to identify small molecule agonists of the TGF-beta/Smad signaling pathway - cell viability counter screen (AID 1346829). Further: top concentration of the series differs between compounds; nearly all actives have a fitted effect of over 45% in size. A digest of the protocol: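 Compound-treated SBE-bla HEK 293T cells (5 hr, 37 C) were assessed for viability with CellTiter-Glo in parallel with the reporter read.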
A short description of assay [15]: qHTS assay to identify small molecule agonists of the TGF-beta/Smad signaling pathway (AID 1346859; active means well fitted activation curve with a large enough effect in the signal ratio in the repeat runs, not every such curve was filed as active; the % refers to the signal ratio; further: series mostly up to about 77 µM). The gist of the method: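 Reporter line: HEK 293T with stably integrated SBE-controlled beta-lactamase. Compound exposure lasts 5 hr at 37 C and 5% CO2; substrate loading follows for 2 hr at room temperature, with emission read at 460 and 530 nm.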
Assay [16] deals with Thyrotropin-releasing hormone receptor (Homo sapiens) (UniProt P34981). Nature of the assay: qHTS assay to identify small molecule antagonists of the thyrotropin-releasing hormone receptor (TRHR) signaling pathway (AID 1346877; active means well fitted inhibition curve with a large enough effect in the repeat runs, not every such curve was filed as active; further: series mostly up to about 51 µM). A digest of the protocol: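 Human TRHR in HEK293 cells; inhibition of the intracellular calcium rise triggered by 1 nM TRH was followed by fluorescence over 3 min. Compounds were run at 15 concentrations, three replicates each.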

For assay [17] the target is unchanged. Description: qHTS assay to identify small molecule agonists of the thyrotropin-releasing hormone receptor (TRHR) signaling pathway (AID 1346891; calls by dose curve;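 further: HEK293 cells expressing TRHR with calcium dye readout; series mostly up to about 58 µM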). A digest of the protocol: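 Cells: TRHR-Hek293, seeded and incubated 18 h. Dye loading: 2 h at 37 °C. Compound added from DMSO stock by pin tool. Read-out: kinetic calcium fluorescence over 3 min.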
Assay [18] can be described thus: Caspase-3/7 induction in HepG2 cells by small molecules, qHTS assay (AID 1346978). Further: nearly all actives have a fitted effect of over 15% in size. A digest of the protocol:
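Wild-type HepG2 cells, 2,000/well, settled 5 hr at 37 C and 5% CO2, then compound-treated for 17 hr; caspase-3/7 activity read by luminescent Caspase-Glo 3/7 after 30 min at room temperature.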

In assay [19] the target is Estrogen receptor beta (Homo sapiens) (UniProt Q92731). Nature of the assay: qHTS assay to identify small molecule antagonists of the estrogen receptor beta (ER-beta) signaling pathway (AID 1259378; active means well fitted inhibition curve with a large enough effect in the signal ratio in the repeat runs, not every such curve was filed as active; the % refers to the signal ratio; further: potency means the concentration at half of the fitted maximal effect). The gist of the method: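 ER-beta-UAS-bla HEK293T cells in 2% charcoal-stripped FBS medium treated with compound plus 1nM final 17-beta-estradiol for 16 hr at 37C. Beta-lactamase reporter read by FRET substrate fluorescence after 2 hours at room temperature.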

A short description of assay [20]: Human pregnane X receptor (PXR) small molecule agonists, qHTS cell viability counter screen (AID 1346977). Further: nearly all actives have a fitted effect of over 50% in size. Further: potency means the concentration at half of the fitted maximal effect. A digest of the protocol: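 Cytotoxicity counter screen run in the same wells as the PXR luciferase assay, using PXR-Luc HepG2 cells in charcoal-stripped serum medium. Viability: CellTiter-Fluor fluorescence after 24hr compound treatment.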

This passage reports Potency and outcome results from PubChem BioAssay (Tox21).

SMILES strings stand for the structures. Inconclusive results are not listed. The source made the active and inactive calls. Unless noted, the call rests on the fitted dose curve; in most records, active means well fitted curve in the direction sought with a large enough effect in the repeat runs; inconclusive means weak or mixed curves; inactive means no such curve, though single readings can be large; an effect the other way counts as inactive or inconclusive.

Sequence of Thyrotropin-releasing hormone receptor (Homo sapiens) (P34981 whole entry, looked up): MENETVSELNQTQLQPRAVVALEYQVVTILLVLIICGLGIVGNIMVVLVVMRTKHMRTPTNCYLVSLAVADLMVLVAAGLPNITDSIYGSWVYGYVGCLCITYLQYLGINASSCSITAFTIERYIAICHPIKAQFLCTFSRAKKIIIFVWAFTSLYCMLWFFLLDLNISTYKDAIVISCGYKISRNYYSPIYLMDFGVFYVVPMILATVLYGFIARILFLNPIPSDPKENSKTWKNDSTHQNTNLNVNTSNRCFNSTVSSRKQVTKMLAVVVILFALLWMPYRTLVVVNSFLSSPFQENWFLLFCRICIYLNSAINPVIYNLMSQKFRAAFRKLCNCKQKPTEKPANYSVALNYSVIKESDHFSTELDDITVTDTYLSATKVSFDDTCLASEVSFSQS
Sequence of Estrogen receptor beta (Homo sapiens) (Q92731 whole entry, looked up): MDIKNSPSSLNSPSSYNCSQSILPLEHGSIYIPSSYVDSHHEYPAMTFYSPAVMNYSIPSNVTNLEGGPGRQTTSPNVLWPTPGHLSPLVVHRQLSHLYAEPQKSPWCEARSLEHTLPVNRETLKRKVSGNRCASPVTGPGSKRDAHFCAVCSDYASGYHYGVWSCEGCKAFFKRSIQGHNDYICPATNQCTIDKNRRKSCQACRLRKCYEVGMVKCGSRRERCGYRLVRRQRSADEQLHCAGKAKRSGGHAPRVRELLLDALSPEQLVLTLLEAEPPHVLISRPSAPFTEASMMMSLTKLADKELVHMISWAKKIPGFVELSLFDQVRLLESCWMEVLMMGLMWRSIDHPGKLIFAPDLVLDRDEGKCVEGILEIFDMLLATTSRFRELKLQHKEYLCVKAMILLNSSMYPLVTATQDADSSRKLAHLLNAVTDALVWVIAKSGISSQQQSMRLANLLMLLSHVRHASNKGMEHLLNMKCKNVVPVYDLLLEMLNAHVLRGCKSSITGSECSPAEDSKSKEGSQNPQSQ
Sequence of Progesterone receptor (Homo sapiens) (P06401 whole entry, looked up): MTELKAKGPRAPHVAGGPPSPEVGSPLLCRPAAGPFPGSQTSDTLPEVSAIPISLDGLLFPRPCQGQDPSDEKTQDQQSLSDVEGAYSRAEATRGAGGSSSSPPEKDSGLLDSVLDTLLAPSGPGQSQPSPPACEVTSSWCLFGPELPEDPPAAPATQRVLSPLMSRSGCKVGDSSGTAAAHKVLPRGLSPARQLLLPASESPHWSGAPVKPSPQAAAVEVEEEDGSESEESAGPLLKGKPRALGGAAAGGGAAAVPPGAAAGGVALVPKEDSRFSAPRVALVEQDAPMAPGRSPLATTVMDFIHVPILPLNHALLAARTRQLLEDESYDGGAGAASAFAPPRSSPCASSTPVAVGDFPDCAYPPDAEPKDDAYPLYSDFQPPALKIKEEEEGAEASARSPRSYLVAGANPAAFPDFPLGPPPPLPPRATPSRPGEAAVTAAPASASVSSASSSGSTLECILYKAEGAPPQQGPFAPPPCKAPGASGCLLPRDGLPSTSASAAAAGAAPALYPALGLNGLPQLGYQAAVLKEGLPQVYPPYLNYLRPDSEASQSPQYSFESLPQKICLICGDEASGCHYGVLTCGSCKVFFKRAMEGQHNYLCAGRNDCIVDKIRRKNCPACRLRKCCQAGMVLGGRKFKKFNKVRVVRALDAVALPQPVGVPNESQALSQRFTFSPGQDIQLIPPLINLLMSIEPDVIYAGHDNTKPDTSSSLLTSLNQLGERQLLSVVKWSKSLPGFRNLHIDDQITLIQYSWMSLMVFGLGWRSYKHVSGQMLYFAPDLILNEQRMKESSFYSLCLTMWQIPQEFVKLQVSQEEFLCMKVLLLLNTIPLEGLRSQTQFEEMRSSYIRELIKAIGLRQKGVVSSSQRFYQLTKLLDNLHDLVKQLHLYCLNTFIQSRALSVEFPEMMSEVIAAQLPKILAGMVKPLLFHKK
Sequence of Estrogen receptor (Homo sapiens) (P03372 whole entry, looked up): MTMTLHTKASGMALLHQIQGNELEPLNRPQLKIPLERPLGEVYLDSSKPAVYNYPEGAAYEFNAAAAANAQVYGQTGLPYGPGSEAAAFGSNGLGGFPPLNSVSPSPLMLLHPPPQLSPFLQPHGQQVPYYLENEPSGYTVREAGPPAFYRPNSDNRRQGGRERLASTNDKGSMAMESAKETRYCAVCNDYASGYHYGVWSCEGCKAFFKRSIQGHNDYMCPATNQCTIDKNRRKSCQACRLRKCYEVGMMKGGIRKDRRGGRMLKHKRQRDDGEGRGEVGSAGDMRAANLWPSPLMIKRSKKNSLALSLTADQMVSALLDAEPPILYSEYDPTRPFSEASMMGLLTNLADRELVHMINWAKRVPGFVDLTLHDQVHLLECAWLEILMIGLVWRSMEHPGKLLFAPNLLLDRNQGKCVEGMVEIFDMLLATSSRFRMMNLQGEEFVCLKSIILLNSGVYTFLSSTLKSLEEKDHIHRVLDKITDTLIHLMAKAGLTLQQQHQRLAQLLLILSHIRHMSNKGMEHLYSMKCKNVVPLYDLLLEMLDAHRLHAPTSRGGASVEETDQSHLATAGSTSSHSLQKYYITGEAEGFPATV
Sequence of Androgen receptor (Homo sapiens) (P10275 whole entry, looked up): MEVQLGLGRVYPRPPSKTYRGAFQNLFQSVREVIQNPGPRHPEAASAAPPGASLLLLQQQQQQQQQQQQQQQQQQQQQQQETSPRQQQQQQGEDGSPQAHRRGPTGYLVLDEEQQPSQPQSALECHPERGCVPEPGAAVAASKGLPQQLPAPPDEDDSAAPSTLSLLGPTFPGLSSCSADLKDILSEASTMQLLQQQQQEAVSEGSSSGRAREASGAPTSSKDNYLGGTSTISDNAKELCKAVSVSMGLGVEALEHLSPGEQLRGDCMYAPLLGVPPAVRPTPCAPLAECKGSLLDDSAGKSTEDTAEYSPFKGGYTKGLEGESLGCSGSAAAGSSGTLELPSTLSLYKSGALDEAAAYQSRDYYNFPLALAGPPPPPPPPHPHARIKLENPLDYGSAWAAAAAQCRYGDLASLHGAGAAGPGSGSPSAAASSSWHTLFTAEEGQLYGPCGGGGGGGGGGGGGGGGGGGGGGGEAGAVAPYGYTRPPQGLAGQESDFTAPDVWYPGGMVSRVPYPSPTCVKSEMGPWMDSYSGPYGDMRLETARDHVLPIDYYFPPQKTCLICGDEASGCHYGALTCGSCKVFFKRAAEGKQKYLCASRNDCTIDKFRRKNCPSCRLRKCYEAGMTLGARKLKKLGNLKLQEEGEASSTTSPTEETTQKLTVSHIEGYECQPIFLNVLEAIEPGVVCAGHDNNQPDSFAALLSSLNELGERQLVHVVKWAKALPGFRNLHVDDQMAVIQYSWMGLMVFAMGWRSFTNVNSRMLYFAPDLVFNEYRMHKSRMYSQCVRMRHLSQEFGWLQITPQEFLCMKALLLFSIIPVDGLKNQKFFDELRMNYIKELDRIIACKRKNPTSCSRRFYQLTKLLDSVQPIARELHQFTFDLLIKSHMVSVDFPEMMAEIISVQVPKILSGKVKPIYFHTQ
Sequence of Thyrotropin receptor (Homo sapiens) (P16473 whole entry, looked up): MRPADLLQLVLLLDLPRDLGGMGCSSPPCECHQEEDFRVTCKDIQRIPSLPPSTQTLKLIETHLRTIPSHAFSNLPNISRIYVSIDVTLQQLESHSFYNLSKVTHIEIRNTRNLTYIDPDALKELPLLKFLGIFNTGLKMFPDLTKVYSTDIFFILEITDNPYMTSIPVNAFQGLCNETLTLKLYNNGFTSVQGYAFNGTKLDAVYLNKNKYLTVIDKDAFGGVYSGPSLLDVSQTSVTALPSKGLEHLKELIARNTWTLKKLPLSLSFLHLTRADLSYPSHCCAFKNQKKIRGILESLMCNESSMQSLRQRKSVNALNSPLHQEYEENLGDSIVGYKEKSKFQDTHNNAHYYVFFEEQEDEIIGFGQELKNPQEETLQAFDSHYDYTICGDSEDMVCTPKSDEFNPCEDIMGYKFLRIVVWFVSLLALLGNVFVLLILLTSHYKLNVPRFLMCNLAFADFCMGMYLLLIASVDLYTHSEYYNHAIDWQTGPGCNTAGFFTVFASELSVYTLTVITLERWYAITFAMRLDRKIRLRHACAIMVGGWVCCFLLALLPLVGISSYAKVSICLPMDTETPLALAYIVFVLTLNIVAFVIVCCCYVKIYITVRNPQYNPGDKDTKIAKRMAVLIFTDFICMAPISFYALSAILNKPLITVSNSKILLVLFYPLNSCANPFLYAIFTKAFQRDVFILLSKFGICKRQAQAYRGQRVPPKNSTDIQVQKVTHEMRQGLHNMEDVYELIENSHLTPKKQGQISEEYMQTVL

For `CNC(C)Cc1ccc2c(c1)OCO2` (stereo not drawn), the Potency entry in assay [1], in [2], in assay [3], in assay [4], in assay [5] and in [7] was “inactive” in each case. The Potency entry in assay [8], in [9], in assay [12], in assay [13], in [14] and in assay [16] was “inactive” each time. Also, the Potency entry in [17] and in assay [18] was “inactive” in each case. Moreover, the compound was called inactive in [6] and in assay [15]. In addition, the Potency is 75.1 µM (active) in assay [10] and 66.9 µM (active) in assay [11].

Regarding `CCCN(CC)CC1COC2(CCC(C(C)(C)C)CC2)O1` (stereo not drawn), the Potency result in assay [19], in assay [1], in [4], in assay [5], in [7] and in [8] was “inactive” in each case. In addition, the Potency result in assay [9], in assay [10], in assay [13], in assay [14], in assay [20] and in assay [18] was “inactive” each time. The result in assay [6] and in assay [15] was inactive.

For `SCc1ccco1`, the Potency entry in [1], in [2], in [3], in assay [4], in assay [5] and in assay [7] was “inactive” throughout. Also, the Potency result in assay [8], in [9], in assay [10], in assay [11], in assay [12] and in [13] was “inactive” in each case. The Potency result in [14], in [16], in assay [17], in assay [20] and in assay [18] was “inactive” throughout. Also, the compound was called inactive in [6] and in assay [15].

Regarding `COc1cccc(C(=O)CCN[C@@H](C)[C@H](O)c2ccccc2)c1`, the Potency result in [19], in assay [2], in assay [3], in assay [4], in assay [7] and in [8] was “inactive” throughout. The Potency entry in assay [9], in [10], in assay [13], in assay [14], in assay [16] and in [17] was “inactive” in each case. The Potency result in assay [18] was “inactive”. In addition, the outcome in [6] and in assay [15] was inactive. For the same compound, in assay [20], the Potency was 29.8 µM (active).

As for `CCCOCC(=Nc1ccc(Cl)cc1C(F)(F)F)n1ccnc1`, the Potency is 17.2 µM (active) in assay [19] and 61.1 µM (active) in assay [20]. The outcome in [6] and in assay [15] was inactive. Also, the Potency entry in assay [7], in [13], in assay [14], in [16] and in [17] was “inactive” in each case.

As for `CCCCCCCCCCCCCN1CC(C)OC(C)C1` (stereo not drawn), the Potency result in [19], in assay [1], in [4], in [5], in assay [7] and in [8] was “inactive” in each case. The Potency result in assay [9], in [10], in assay [11], in [12], in assay [13] and in assay [14] was “inactive” throughout. Moreover, the Potency result in assay [17], in [20] and in assay [18] was “inactive” throughout. The outcome in assay [6] and in assay [15] was inactive.

On to `NC(=O)CCl`, for which the Potency entry in [1], in assay [2], in assay [3], in assay [4], in assay [5] and in assay [7] was “inactive” throughout. Also, the Potency result in assay [12], in assay [13], in assay [14], in assay [16], in [17] and in [20] was “inactive” throughout. Further, the Potency entry in [18] was “inactive”. Also, the result in [6] and in [15] was inactive.

As for `FC(F)(F)c1cccc(C2=CCN(CCc3ccc4ccccc4c3)CC2)c1`, the Potency entry in [19], in assay [1], in assay [4], in assay [8], in [9] and in assay [10] was “inactive” each time. Besides, the Potency entry in assay [11], in assay [12], in [13], in assay [14], in assay [16] and in [17] was “inactive” in each case. In addition, the Potency entry in assay [20] and in assay [18] was “inactive” throughout. Further, in [15], the result was inactive.
